# Tested on: T1, MEK5
# T1 construct: gene MAP2K5
# Details: concentration: 1 μM, replicates: in singlicate; n = 1
# 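Further: KINOMEscan kinase panel screen.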
row,SMILES,%Inh [%]
1,O=C(Nc1cccc(-c2nn3ncccc3c2-c2ccnc(Nc3cccc(C(F)(F)F)c3)n2)c1)c1c(F)cccc1F [GSK299495],97.6
2,O=C(c1ccc(-c2cc(-c3c[nH]nc3-c3ccccn3)ccn2)cc1)N1CCOCC1 [GW812171],42
3,Cc1cccc(Cn2ccn3c(=O)cc(N4CCOCC4)nc23)c1 [GSK2297542],14
4,NS(=O)(=O)c1cccc(-c2ccc3ncc(N4CCOCC4)nc3c2)c1 [GSK1535721],16
5,CCc1ccnc(/C=C/c2n[nH]c3cc(Sc4ccccc4C(=O)NC)ccc23)c1,62
6,O=c1cc(N2CCOCC2)nc2n(Cc3cccc(C(F)(F)F)c3)ccn12 [GSK2297543],0
7,COC(=O)Nc1nc2cc(Oc3ccc(NC(=O)Nc4cc(F)ccc4F)cc3)ccc2[nH]1.Cl [GW701424],12
8,NS(=O)(=O)CCc1cccc(Nc2nccc(-c3c(-c4cccc(NC(=O)c5c(F)cccc5F)c4)nn4ccccc34)n2)c1 [GSK336735],99.7
9,O=C(NCCNc1ccnc(Nc2ccc(F)cc2)n1)c1cc2ccccc2s1 [GSK1379874],22
10,CC(C)(C)n1cnc2c(N)ncnc21 [SKF-97359],8
11,COc1cc2c(cc1OC[C@@H](O)CO)ncc1c3ccc(C#N)cc3[nH]c21,99.9
12,O=C(NCCNc1ccnc(Nc2ccc(F)cc2)n1)Nc1ccccc1F [GSK1379880],30
13,Fc1ccc(-c2ncn(CCCN3CCOCC3)c2-c2ccccn2)cc1 [SB-211742],0
